In PubChem BioAssay (NCI) one finds growth data, which are given here for 13 molecules.

Molecules are shown by their SMILES. The panel holds about 83,000 compounds, 20% with a hit somewhere; the sample as a whole holds those more often.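 Single-concentration screen, 48 h exposure, 96-well plates. Endpoint: percent growth. Below 10 = active.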 Unmarked numbers belong to inactive results. Active and inactive are the calls of the source.

Among the test systems are HCT-15 colon; HT29 colon; SNB-75 CNS; SNB-19 CNS; U251 CNS; PC-3 prostate; SK-MEL-5 melanoma; UACC-62 melanoma; LOX IMVI melanoma; SK-MEL-28 melanoma.
Holding throughout (experiment): NCI-60 one-dose screen, 48 h (100 = growth as untreated, 0 = no growth, -100 = all killed)
Details in all cases: 10 µM unless noted

Regarding `COc1ccc(-c2ccc(-c3ccc(C(=N)N)nc3)s2)cc1`, the growth is -77% (active) in the experiment with HCT-15 colon; -43.1% (active) in the experiment with HT29 colon; 116% in the experiment on SNB-75 CNS; 4.32% (active) with SNB-19 CNS; -51.9% (active) in the experiment with U251 CNS; -37.4% (active) in the experiment with PC-3 prostate. Further, the growth was 70.8% in the experiment on SK-MEL-5 melanoma, -94.2% (active) in the experiment on UACC-62 melanoma, -89% (active) in the experiment on LOX IMVI melanoma and 93.8% in the experiment on SK-MEL-28 melanoma.

`O=C(N/N=C/c1ccccc1Cl)c1ccccc1Nc1ccnc(C(F)(F)F)c1`: the growth in the experiment on HCT-15 colon is 10.4%; with HT29 colon it was 3.22% (active); in the experiment on SNB-75 CNS, -14.5% (active); in the experiment with SNB-19 CNS, 17.1%; with U251 CNS, 3.95% (active); with PC-3 prostate, 2.99% (active). For the same molecule, the growth in the experiment on SK-MEL-5 melanoma is -50.7% (active); in the experiment with UACC-62 melanoma, -32.7% (active); in the experiment with LOX IMVI melanoma it was 4.1% (active); with SK-MEL-28 melanoma it was 25.7%.

With `COc1cccc(NC(=O)c2sc3nc(C)c(C(=O)c4ccccc4)cc3c2N)c1`, the growth in the experiment on HCT-15 colon is 87%; in the experiment with HT29 colon it was 102%; in the experiment with SNB-75 CNS, 60.8%; in the experiment with SNB-19 CNS it was 78%; in the experiment with U251 CNS it was 82.8%; in the experiment with PC-3 prostate, 89.9%. The growth in the experiment on SK-MEL-5 melanoma was 93.8%; in the experiment with UACC-62 melanoma, 73.1%; in the experiment with LOX IMVI melanoma, 97.8%; in the experiment on SK-MEL-28 melanoma it was 82.2%.

As for `COc1cc(C)cc(-c2c(-c3cc(N4CC(O)C4)nc(-c4cccnc4)n3)cnn2C)c1`, the growth is 77.4% in the experiment with HCT-15 colon; 88.3% in the experiment with HT29 colon; 82.5% in the experiment on SNB-75 CNS; 91.4% in the experiment with SNB-19 CNS; 91.3% with U251 CNS; 82.5% in the experiment on PC-3 prostate. Also, the growth in the experiment with SK-MEL-5 melanoma was 69.8%; in the experiment with UACC-62 melanoma, 73.1%; in the experiment with LOX IMVI melanoma, 52.9%; with SK-MEL-28 melanoma, 92.5%.

Consider `CC(=O)OCCOc1cc(Cl)c(Cl)cc1Cl`, for which the growth was 104% in the experiment with HCT-15 colon; 103% in the experiment on HT29 colon; 102% in the experiment on SNB-75 CNS; 103% with SNB-19 CNS; 99.2% in the experiment on U251 CNS; 98.3% in the experiment on PC-3 prostate. Moreover, the growth in the experiment with SK-MEL-5 melanoma was 99.5%; with UACC-62 melanoma it was 98.3%; with LOX IMVI melanoma, 101%; in the experiment on SK-MEL-28 melanoma, 113%.

With `Cc1ccc(C2=Nc3c(N)nc(N)nc3NC(c3cccc(Nc4ccnc5cc(C(F)(F)F)ccc45)c3)C2)cc1` (stereo not given), the growth was 15.2% in the experiment with HCT-15 colon; 1.9% (active) with HT29 colon; 7.55% (active) with SNB-75 CNS; 34.4% with SNB-19 CNS; 12.8% in the experiment with U251 CNS; 16.5% with PC-3 prostate. In addition, the growth in the experiment with SK-MEL-5 melanoma was 17.6%; with UACC-62 melanoma, 40.8%; in the experiment on LOX IMVI melanoma, -2.42% (active); with SK-MEL-28 melanoma, 66.8%.

For `CN1CCN(Cc2ccc(NC(=O)c3cc(C#Cc4cnc(N)c5ncccc45)n(C)n3)cc2C(F)(F)F)CC1`, the growth in the experiment with HCT-15 colon is 58.4%; in the experiment on HT29 colon it was 91.4%; in the experiment on SNB-75 CNS, 142%; in the experiment with SNB-19 CNS it was 103%; in the experiment with U251 CNS, 38.5%; in the experiment with PC-3 prostate it was 98.9%. The growth is 93.6% in the experiment on SK-MEL-5 melanoma, 100% in the experiment on UACC-62 melanoma, 91.5% with LOX IMVI melanoma and 100% with SK-MEL-28 melanoma.

On to `CCCCCCCCNc1ncnc2c1ncn2Cc1nnc2c3ccccc3c(Cl)nn12`, for which the growth in the experiment with HCT-15 colon is 32.8%; with HT29 colon, 44.1%; in the experiment on SNB-75 CNS, 37.6%; in the experiment with SNB-19 CNS it was 56.2%; in the experiment on U251 CNS it was 44.8%; with PC-3 prostate it was 36.5%. For the same molecule, the growth in the experiment on SK-MEL-5 melanoma was 39.3%; with UACC-62 melanoma it was 29.9%; in the experiment with LOX IMVI melanoma, 12.8%; in the experiment on SK-MEL-28 melanoma it was 62.9%.

With `CCN1CCN(C(=O)[C@]23CC[C@@H](C)[C@H](C)[C@@H]2C2=CC[C@@H]4[C@@]5(C)C/C(=C/c6ccncc6)C(=O)C(C)(C)[C@@H]5CC[C@@]4(C)[C@]2(C)CC3)CC1`, the growth was -53.2% (active) in the experiment with HCT-15 colon; 1.6% (active) in the experiment on HT29 colon; 19.5% in the experiment on SNB-75 CNS; 47.3% with SNB-19 CNS; 15.2% with U251 CNS; 19.3% in the experiment with PC-3 prostate. The growth was -12.3% (active) in the experiment with SK-MEL-5 melanoma, 43.1% in the experiment on UACC-62 melanoma, -95.3% (active) in the experiment on LOX IMVI melanoma and -45.7% (active) with SK-MEL-28 melanoma.

For `COc1ccc(-n2c(=O)n(-c3ccc(-c4nc5ccc(F)cc5s4)cc3)c(=O)c3cccnc32)cc1`, the growth in the experiment with HCT-15 colon is 101%; in the experiment with HT29 colon, 87.3%; with SNB-75 CNS it was 75.2%; in the experiment with SNB-19 CNS it was 98.5%; in the experiment on U251 CNS it was 96.9%; with PC-3 prostate, 94.5%. Further, the growth in the experiment with SK-MEL-5 melanoma was 101%; with UACC-62 melanoma, 87.4%; in the experiment on LOX IMVI melanoma, 99.5%; in the experiment with SK-MEL-28 melanoma it was 107%.

`CCCCCCC/C=N/NC(=O)c1ccc(-n2cc(-c3ccccc3)nn2)cc1`: the growth in the experiment with HCT-15 colon was 73.6%; with HT29 colon, 101%; in the experiment on SNB-75 CNS, 86.3%; in the experiment on SNB-19 CNS, 100%; with U251 CNS it was 98.3%; in the experiment on PC-3 prostate it was 74.8%. For the same molecule, the growth with SK-MEL-5 melanoma was 94.9%; in the experiment with UACC-62 melanoma, 61.9%; in the experiment on LOX IMVI melanoma it was 59.5%; in the experiment with SK-MEL-28 melanoma, 98.3%.

Consider `CCCCN(CCC#N)C(N)=O`, for which the growth in the experiment on HCT-15 colon was 101%; with HT29 colon, 114%; with SNB-75 CNS, 105%; in the experiment with SNB-19 CNS, 98.9%; in the experiment on U251 CNS, 107%; in the experiment on PC-3 prostate, 91.2%. Moreover, the growth in the experiment with SK-MEL-5 melanoma was 99.5%; with UACC-62 melanoma, 95.4%; in the experiment on LOX IMVI melanoma it was 105%; with SK-MEL-28 melanoma, 102%.

Consider `CCCCC#Cc1c(I)n(C2OC(CO[Si](C)(C)C(C)(C)C)C3OC(C)(C)OC32)c(=O)[nH]c1=O` (stereo not given), for which the growth is 68.2% with HCT-15 colon; 69.3% in the experiment on HT29 colon; 85.5% in the experiment with SNB-75 CNS; 97.6% with SNB-19 CNS; 82.6% with U251 CNS; 84.4% in the experiment with PC-3 prostate. For the same molecule, the growth in the experiment with SK-MEL-5 melanoma is 90.4%; with UACC-62 melanoma, 81%; in the experiment on LOX IMVI melanoma it was 19.3%; in the experiment with SK-MEL-28 melanoma, 68.9%.
